The nature of test [1]: A CellTox Green Cytotoxicity Assay to monitor cytotoxicity in HEK293 cells - 32 hour (AID 1224881). Note: nearly all actives have a fitted effect of over 40% in size. Note: potency is the fitted concentration of half-maximal effect. An outline of the steps:
(§1)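 Real-time, in one plate: 600 HEK293 cells/well with dead-cell DNA dye, pinned compound after 5 h, 37 C incubation over 40 h; viable cells give no appreciable fluorescence.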

Test [2] can be described thus: A CellTox Green Cytotoxicity Assay to monitor cytotoxicity in HepG2 cells - 0 hour (AID 1224882). Note: nearly all actives have a fitted effect of over 35% in size. Note: potency is the fitted concentration of half-maximal effect. In a few lines:
(§2)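 Cytotoxicity was tracked as dead-cell DNA fluorescence in HepG2 cells treated with test compounds at 37 C; each time-point value comes from one kinetic series spanning 0, 8, 16, 24, 32 and 40 h.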

Test [3] can be described thus: A CellTox Green Cytotoxicity Assay to monitor cytotoxicity in HEK293 cells - 8 hour (AID 1224884). Note: nearly all actives have a fitted effect of over 35% in size. Note: potency is the fitted concentration of half-maximal effect. An outline of the steps:
as §1

Test [4] can be described thus: qHTS RealTime-Glo MT Cell Viability Assay in HepG2 cells - 16 hour (AID 1224885). Note: nearly all actives have a fitted effect of over 50% in size. An outline of the steps: (§3)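 Compound treatment began 5 h after plating HepG2 cells (600/well) with NanoLuc luciferase and prosubstrate. Plates stayed at 37 C for 40 h; luminescence was captured at six time points, 0 h through 40 h.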
(In general: Quantitative high-throughput screening tests each substance at several concentrations.)

A short description of test [5]: qHTS RealTime-Glo MT Cell Viability Assay in HEK293 cells - 24 hour (AID 1224886). Note: nearly all actives have a fitted effect of over 50% in size. Note: potency is the fitted concentration of half-maximal effect. An outline of the steps: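 Quantitative high-throughput screen of the Tox21 10K library in HEK293: cells and RealTime-Glo reagents plated together, compound added at 5 h, luminescence monitored through 40 h at 37 C.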
The nature of test [6]: qHTS RealTime-Glo MT Cell Viability Assay in HEK293 cells - 8 hour (AID 1224887). Note: nearly all actives have a fitted effect of over 50% in size. Note: potency is the fitted concentration of half-maximal effect. An outline of the steps:
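Kinetic, non-lysing viability readout. Seed HEK293 (600/well) with reagent, incubate 5 h at 37 C/5% CO2, pin 23 nL compound in DMSO, incubate at 37 C, read luminescence at 0, 8, 16, 24, 32, 40 h.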

Test [7] can be described thus: A CellTox Green Cytotoxicity Assay to monitor cytotoxicity in HEK293 cells - 16 hour (AID 1224888). Note: nearly all actives have a fitted effect of over 35% in size. An outline of the steps: as §1
Test [8] in a line: qHTS RealTime-Glo MT Cell Viability Assay in HepG2 cells - 0 hour (AID 1224889). Note: nearly all actives have a fitted effect of over 50% in size. Note: potency is the fitted concentration of half-maximal effect. An outline of the steps: as §3
The nature of test [9]: A CellTox Green Cytotoxicity Assay to monitor cytotoxicity in HepG2 cells - 8 hour (AID 1224890). Note: nearly all actives have a fitted effect of over 45% in size. Note: potency is the fitted concentration of half-maximal effect. An outline of the steps:
as §2

Test [10] in a line: qHTS assay to identify small molecule antagonists of the estrogen receptor alpha (ER-alpha) signaling pathway using the BG1 cell line in the presence of 0.1 nM 17-beta-estradiol - cell viability counter screen (AID 1259241). Note: nearly all actives have a fitted effect of over 40% in size. In a few lines:
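Following 5 days in phenol red-free medium with charcoal-stripped serum, VM7Luc4E2 cells received test compounds alongside 0.1 nM 17beta-estradiol (final) at 37C for 22 hr. Live cells were then quantified via protease-substrate fluorescence.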

A short description of test [11]: qHTS assay to identify small molecule antagonists of the androgen receptor (AR) signaling pathway using the MDA cell line in the presence of 0.5 nM R1881 - cell viability counter screen (AID 1259242). Note: nearly all actives have a fitted effect of over 45% in size. In a few lines: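 Cells seeded at 3,000/well and allowed 5 hr at 37C, 0% CO2 before compound transfer and R1881 (0.5 nM final) addition; 16 hr later, live-cell protease fluorescence indicated cytotoxicity.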

The target in test [12] is Estrogen receptor (Homo sapiens) (UniProt P03372). In words: qHTS assay to identify small molecule antagonists of the estrogen receptor alpha (ER-alpha) signaling pathway using the BG1 cell line in the presence of 0.1 nM 17-beta-estradiol (AID 1259244). Note: nearly all actives have a fitted effect of over 50% in size. Note: potency is the fitted concentration of half-maximal effect. In a few lines:
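Luciferase signal from VM7Luc4E2 ERE-reporter cells, co-dosed with test compound and 0.1 nM final 17beta-estradiol for 22 h, read with ONE-Glo.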

Test [13] in a line: qHTS assay to identify small molecule HDAC inhibitors (AID 1259364).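 Note: wild-type HCT-116 cells with endogenous class I/II HDAC activity; top concentration of the series differs between compounds; nearly all actives have a fitted effect of over 45% in size.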 In a few lines:
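HCT-116 wt cells, 1,500/well, overnight attach. Compounds (DMSO) 2 h, 37 °C. HDAC-Glo I/II, 30 min RT. Luminescence.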

Test [14] in a line: qHTS assay to identify small molecule HDAC inhibitors - cell viability counter screen (AID 1259365). An outline of the steps: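 HCT-116 wild-type, overnight attachment; 2hr drug exposure, 37C; CellTiter-Glo luminescent ATP readout after 30min RT.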
Test [15] can be described thus: qHTS assay to identify small molecule agonists of the sonic hedgehog signaling (Shh) pathway - cell viability counter screen (AID 1259366). Note: nearly all actives have a fitted effect of over 50% in size. In a few lines: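 Compounds in DMSO were pin-transferred onto 3T3 Gli1-Luc cells that had settled 4hr; plates then stood 24hr at 37C and 5% CO2. One hour before the end, CellTiter-Fluor was added and fluorescence recorded.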

Test [16] can be described thus: qHTS assay to identify small molecule antagonists of the sonic hedgehog signaling (Shh) pathway - cell viability counter screen (AID 1259367). Note: nearly all actives have a fitted effect of over 55% in size. In a few lines:
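CellTiter-Fluor signal in conditioned medium-stimulated 3T3 Gli1-Luc cells, 23 hr compound exposure, 37C.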

A short description of test [17]: qHTS assay to identify small molecule agonists of the sonic hedgehog signaling (Shh) pathway (AID 1259368; calls by dose curve;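 note: NIH/3T3-derived 3T3Gli1-Luc cells carrying a stable Gli1-driven firefly luciferase reporter; series mostly up to about 92 µM; nearly all actives have a fitted effect of over 15% in size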). An outline of the steps:
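Following a 24 hr incubation with DMSO-dissolved compounds at 37 C, 5% CO2, Gli1-Luc NIH/3T3-derived cells received luciferase reagent for 30 min at room temperature prior to luminescence measurement.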

Test [18] is described as follows: qHTS assay to identify small molecule antagonists of the sonic hedgehog signaling (Shh) pathway (AID 1259369; calls by dose curve; note: nearly all actives have a fitted effect of over 45% in size; note: potency is the fitted concentration of half-maximal effect). An outline of the steps:
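Read-out is luminescence from a firefly luciferase gene controlled by the Gli1 response element, in 3T3Gli1-Luc cells pre-incubated 4hr then exposed to compounds and conditioned medium for 24hr.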

The nature of test [19]: A CellTox Green Cytotoxicity Assay to monitor cytotoxicity in HepG2 cells - 32 hour (AID 1224883). Note: nearly all actives have a fitted effect of over 50% in size. Note: potency is the fitted concentration of half-maximal effect. An outline of the steps:
as §2

A short description of test [20]: qHTS assay to identify small molecule phospholipidosis (PLD) inducers (AID 1259344; active = well fitted curve in the direction sought with a large enough effect; an effect the other way counts as inactive or inconclusive). In a few lines:
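Accumulated phospholipid, stained red by LipidTOX during 24 h compound treatment of HepG2 cells at 37 C, is quantified from images as pit number and intensity, normalised per cell using Hoechst-stained nuclei.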

Where “and” joins values, the source holds several entries; their conditions need not be identical. Identical values can stand only once. Records with an inconclusive call do not appear. A structure can be active in one record and inactive in another. Calls of active or inactive are those of the source. Unless noted, calls come from the whole dose curve; as a rule, active = well fitted curve in the direction sought with a large enough effect in the repeat runs; inconclusive = weak or mixed curves; inactive = no such curve, though single readings can be large; an effect the other way counts as inactive or inconclusive.

Estrogen receptor (Homo sapiens), sequence (P03372 whole entry, looked up): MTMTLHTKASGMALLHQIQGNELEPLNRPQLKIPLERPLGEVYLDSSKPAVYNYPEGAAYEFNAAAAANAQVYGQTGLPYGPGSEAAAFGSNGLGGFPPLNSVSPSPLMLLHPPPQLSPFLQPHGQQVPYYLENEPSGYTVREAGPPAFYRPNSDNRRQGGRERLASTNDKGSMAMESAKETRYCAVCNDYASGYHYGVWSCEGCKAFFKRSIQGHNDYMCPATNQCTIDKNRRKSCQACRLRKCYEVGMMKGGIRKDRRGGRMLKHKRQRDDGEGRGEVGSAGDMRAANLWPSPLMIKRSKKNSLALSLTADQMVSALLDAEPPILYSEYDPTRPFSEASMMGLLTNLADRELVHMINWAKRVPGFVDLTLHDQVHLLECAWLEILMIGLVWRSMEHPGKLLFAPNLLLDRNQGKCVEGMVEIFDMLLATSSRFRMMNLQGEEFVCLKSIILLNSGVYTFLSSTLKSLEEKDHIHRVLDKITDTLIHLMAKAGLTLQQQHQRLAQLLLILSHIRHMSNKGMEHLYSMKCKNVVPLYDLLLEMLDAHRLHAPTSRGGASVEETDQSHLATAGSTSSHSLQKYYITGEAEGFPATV

As for `COc1ccc(C=O)cc1`, the Potency entry in [1], in [2], in test [3], in [4], in test [5] and in test [6] was “inactive” each time. In addition, the Potency entry in [7], in test [8], in test [9], in test [10], in [11] and in [12] was “inactive” throughout. In addition, the Potency result in test [13], in test [15], in [16], in test [17] and in [18] was “inactive” throughout. The result in test [14] was inactive.

In the case of `NC(=S)Nc1ccccc1`, the Potency in test [1] was 49.8 µM (active) and inactive; in test [2], 49.8 µM (active) and inactive; in [19], 49.8 µM (active) and inactive; in test [3] it was 49.8 µM (active) and inactive; in [5], 8.86 µM (active) and inactive; in test [9], 55.9 µM (active) and inactive. Moreover, the Potency in [12] was 27.8 µM (active) and inactive. In addition, the Potency entry in test [4], in test [6], in test [8], in [10], in test [11] and in test [15] was “inactive” throughout. For the same compound, the Potency result in test [16], in [17] and in [18] was “inactive” in each case. The compound was classed as inactive in [14].

With `CCC(=O)O[C@H]1CC[C@H]2[C@@H]3CCC4=CC(=O)CC[C@]4(C)[C@H]3CC[C@]12C`, the Potency in test [1] was 19.5 µM (active) and 19 µM (active); in test [19], 43.6 µM (active); in [3], 34.7 µM (active) and inactive; in test [5], 21.9 µM (active) and 23.9 µM (active); in test [6], 38.9 µM (active); in test [8], 7.76 µM (active). In addition, the Potency in test [9] is 43.6 µM (active); in test [18], 30.6 µM (active) and 18.8 µM (active). The Potency result in test [2], in test [4], in test [10], in test [12], in test [13] and in test [16] was “inactive” throughout. Besides, the Potency result in [17] is “inactive”. Also, the compound was called inactive in test [14].

For the compound `CCOc1cc(C=O)ccc1O`, the Potency result in test [1], in [2], in test [19], in [3], in test [4] and in test [5] was “inactive” in each case. For the same compound, the Potency result in test [6], in test [7], in test [8], in [9], in test [10] and in [13] was “inactive” each time. The Potency entry in test [15], in [16], in test [17] and in [18] was “inactive” each time. Also, the result in test [20] and in test [14] was inactive.

Take `Brc1ccc(Oc2cc(Br)c(Br)cc2Br)c(Br)c1`: the Potency result in [1], in [2], in test [3], in [4], in [6] and in [7] was “inactive” throughout. Further, the Potency result in test [8], in [9], in test [10], in test [11], in [12] and in test [13] was “inactive” each time. The Potency result in test [15], in test [16], in test [17] and in [18] was “inactive” in each case. For the same compound, in [5], the Potency is 38.9 µM (active). The outcome in test [14] was inactive.

For the compound `N#CC(Br)Br`, the Potency entry in [1], in [2], in test [19], in test [3], in test [4] and in test [5] was “inactive” throughout. Also, the Potency entry in test [6], in test [7], in test [8], in [9], in test [10] and in [12] was “inactive” each time. For the same compound, the Potency result in [13], in test [15], in test [16], in [17] and in test [18] was “inactive” in each case. Also, the compound was classed as inactive in test [14].

The record behind these values is PubChem BioAssay (Tox21).
